From PubChem BioAssay (NCATS)
Where “and” joins values, the source holds several entries; their conditions need not be identical. Identical values can stand only once. Results filed as inconclusive are left out. Calls of active or inactive are those of the source. The call rests on the fitted dose curve; in most records, active means well fitted inhibition curve with a large enough effect; inconclusive means small, poorly fitted or top-dose-only effect; inactive means flat fitted curve, though single readings scatter.

The compounds below were run on KB-3-1 (assay: Cytotoxic Profiling of Annotated Libraries Using Quantitative High-Throughput Screening (AID 1296008; further: nearly all actives have a fitted effect of over 60% in size)). Conditions: Five cell lines viability, CellTiter-Glo ATP luminescence, 48-72 h; max response: active compounds read low.
In short: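 Compounds were pin-transferred onto cells and incubated 48 or 72 hr at 37 degree Celsius, 95% humidity. CellTiter-Glo was added, plates sat 10 min at room temperature, then ATP-coupled luminescence was imaged as the viability read-out.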
On the % scale 0 is the no-effect control and ±100 the full control effect.

`CCC(=O)O` was tested. Which max response did it give?
The max response was -11.1% (inactive).

`CCC(CN)CC(C)CCNCC(O)CNCC(C)CC(CC)CN` (centres undefined) was tested. Which max response did it give?
The max response was -5.63% (inactive).

`O=[N+]([O-])c1ccc(Oc2ccc(N=C=S)cc2)cc1` was tested. Which max response did it give?
Its max response is -16.8% (inactive).

How did the max response turn out when `Cc1c(N)nc(C(CC(N)=O)NCC(N)C(N)=O)nc1C(=O)NC(C(=O)NC(C)C(O)C(C)C(=O)NC(C(=O)NCCc1nc(-c2nc(C(=O)NCCCN[C@@H](C)c3ccccc3)cs2)cs1)C(C)O)C(O[C@@H]1O[C@@H](CO)[C@@H](O)[C@H](O)[C@@H]1O[C@H]1O[C@H](CO)[C@@H](O)[C@H](OC(N)=O)[C@@H]1O)c1cnc[nH]1` (some centres undefined) was run?
The max response was -0.767% (inactive).

Which max response does the source give for `Cn1nnnc1SCC1=C(C(=O)O)N2C(=O)[C@@H](NC(=O)[C@H](OC=O)c3ccccc3)[C@H]2SC1` here?
Its max response is -7.31% (inactive).

Which max response does the source give for `O=C(O)c1cc2ccccc2c(Cc2c(O)c(C(=O)O)cc3ccccc23)c1O` here?
Its max response is -8.98% (inactive).

For `O=C(OCCO)c1ccccc1O`, which max response is on record?
Its max response is -5.64% (inactive).

Which max response does the source give for `C[C@H](CSC(=O)c1ccccc1)C(=O)N1C[C@@H](Sc2ccccc2)C[C@H]1C(=O)O` here?
Its max response is -1.05% (inactive).

Which max response does the source give for `CC(=O)N[C@@H](C=O)[C@H](O)[C@H](O)[C@@H](O)CO` here?
Its max response is 5.53% (inactive) and 4.97% (inactive).

For `COc1cc(C[C@@H]2NCCc3cc(O)c(O)cc32)cc(OC)c1OC`, which max response is on record?
The max response was -8.11% (inactive).

For `O=C(O)[C@@H](O)[C@H](O)[C@H](O)[C@@H](O)C(=O)O` (tested in a mixture with another compound), which max response is on record?
Its max response is -0.35% (inactive).

With `COCC1=C(C(=O)OC(C)OC(=O)OC(C)C)N2C(=O)[C@@H](NC(=O)/C(=N\OC)c3csc(N)n3)[C@H]2SC1` (some centres undefined) as the compound, how does the max response read?
The max response was -19.8% (inactive) and -4.94% (inactive).

With `CCCCCCCCCCCCCCCCCC(=O)[O][Al]` as the compound, how does the max response read?
The max response was -8.23% (inactive).

For `OC(CN1CCCCC1)c1cc(-c2ccccc2)on1` (centres undefined), which max response is on record?
Its max response is -12.7% (inactive).

`C[C@H]1C[C@@H]2[C@H]([C@@H](O)C[C@@]3(C)[C@H]2CC[C@]3(O)C(=O)COC(=O)CCC(=O)O)[C@@]2(C)C=CC(=O)C=C12` was tested. Which max response did it give?
Its max response is -6.8% (inactive).

Which max response does the source give for `COC(=O)C1=C(C)NC(C)=C(C(=O)O[C@H]2CCN(Cc3ccccc3)C2)[C@H]1c1cccc([N+](=O)[O-])c1` here?
Its max response is -25.4% (inactive).

For `NCCCC[C@H](NC(=O)[C@@H]1CCCN1C(=O)[C@@H]1CSSC[C@H](N)C(=O)N[C@@H](Cc2ccccc2)C(=O)N[C@@H](Cc2ccccc2)C(=O)N[C@@H](CCC(N)=O)C(=O)N[C@@H](CC(N)=O)C(=O)N1)C(=O)NCC(N)=O`, which max response is on record?
The max response was -12.7% (inactive).

For `CCCCCCCCCCCCCCCC(=O)OC[C@@H](COP(=O)([O-])OCC[N+](C)(C)C)OC(=O)CCCCCCCCCCCCCCC`, which max response is on record?
Its max response is 1.61% (inactive).

Which max response does the source give for `CCC(=O)Oc1ccc2c(c1)CC[C@@H]1[C@@H]2CC[C@]2(C)[C@@H](OC(=O)CC)CC[C@@H]12` here?
Its max response is -26.3% (inactive).

`CCC(=O)OCC(=O)[C@@]1(OC(=O)CC)[C@@H](C)C[C@H]2[C@@H]3CCC4=CC(=O)C=C[C@]4(C)[C@@]3(Cl)[C@@H](O)C[C@@]21C` was tested. Which max response did it give?
Its max response is -12.3% (inactive).

Which max response does the source give for `C[N+](C)(CCCCCC[N+](C)(C)C1c2ccccc2-c2ccccc21)C1c2ccccc2-c2ccccc21` here?
The max response was -17.2% (inactive).

Which max response does the source give for `CCC(c1ccccc1)c1noc(CCN(CC)CC)n1` (centres undefined) here?
Its max response is -6.24% (inactive).

With `COc1cc2c(c(OC)c1OC)-c1c(cc3c(c1OC)OCO3)C[C@@H](C)[C@](C)(O)C2` as the compound, how does the max response read?
Its max response is 21.3% (inactive) and -4.33% (inactive).

Which max response does the source give for `CCCC(=O)O[C@]1(C(=O)COC(=O)CC)[C@@H](C)C[C@H]2[C@@H]3CCC4=CC(=O)C=C[C@]4(C)[C@@]3(F)[C@@H](O)C[C@@]21C` here?
Its max response is -7.8% (inactive).

`CC(=O)O[C@H]1CC[C@@]2(C)C(=CC[C@@H]3[C@@H]2CC[C@]2(C)C(c4cccnc4)=CC[C@@H]32)C1` was tested. Which max response did it give?
The max response was 0.542% (inactive).

For `C[C@H]1C[C@H]2[C@@H]3CCC4=CC(=O)C=C[C@]4(C)[C@@]3(F)[C@@H](O)C[C@]2(C)[C@@]1(O)C(=O)CCl`, which max response is on record?
The max response was -8.19% (inactive).

`CCCCC(=O)O` was tested. Which max response did it give?
Its max response is -12.9% (inactive) and -9.7% (inactive).

Which max response does the source give for `COc1ccc(C(=O)Nc2ccccc2CCC2CCCCN2C)cc1` (centres undefined) here?
The max response was -11.1% (inactive).

How did the max response turn out when `Cc1ccc(/C(=C\CN2CCCC2)c2cccc(/C=C/C(=O)O)n2)cc1` was run?
The max response was -13.8% (inactive).

With `CS(=O)(=O)OCCCNCCCOS(C)(=O)=O` as the compound, how does the max response read?
Its max response is -5.57% (inactive).

Which max response does the source give for `O=C(O)c1ccccc1[O-].O=C(O)c1ccccc1[O-].[Zn+2]` here?
Its max response is -8.24% (inactive).

For `CN(C)CCOc1ccccc1Cc1ccccc1` (tested in a mixture with another compound), which max response is on record?
The max response was 0.128% (inactive).

Which max response does the source give for `C[C@]12CC[C@@H]3c4ccc(OS(=O)(=O)O)cc4CC[C@H]3[C@@H]1CCC2=O` here?
Its max response is 3.98% (inactive).

`C=CS(=O)(=O)O` was tested. Which max response did it give?
Its max response is -7.41% (inactive).

With `Cc1c(O)cc2c(c1C)O[C@](C)(CCC[C@H](C)CCC[C@H](C)CCCC(C)C)CC2` as the compound, how does the max response read?
The max response was -6.57% (inactive).

For `NNc1nnc(Cc2ccncc2)c2ccccc12`, which max response is on record?
The max response was -26.3% (inactive).

For `CC(C(=O)O)c1ccc(C2CCCCC2)c2ccccc12` (centres undefined), which max response is on record?
Its max response is -20.6% (inactive).

`CS(=O)(=O)NC(=O)CCC/C=C\C[C@H]1C(=O)C[C@@H](O)[C@@H]1/C=C/[C@H](O)COc1ccccc1` was tested. Which max response did it give?
The max response was -12.3% (inactive).

`CN[C@@H]1CCc2[nH]c3ccc(C(N)=O)cc3c2C1` was tested. Which max response did it give?
Its max response is -3.81% (inactive).
